Test results: ChEMBL document CHEMBL1201862, “PubChem BioAssay data set” (2004)
Hit rate of the full screen: of about 400,000 compounds, about 2,100 (0.53%) were called active. Another 14% or so got no clear call; they are omitted. How the calls were made is not given here. The full list was thinned out, with actives kept by preference.

target: Ataxin-2 (Homo sapiens) (UniProt Q99700); test: qHTS for Inhibitors of ATXN expression.; type: functional
Sequence (Q99700 whole entry): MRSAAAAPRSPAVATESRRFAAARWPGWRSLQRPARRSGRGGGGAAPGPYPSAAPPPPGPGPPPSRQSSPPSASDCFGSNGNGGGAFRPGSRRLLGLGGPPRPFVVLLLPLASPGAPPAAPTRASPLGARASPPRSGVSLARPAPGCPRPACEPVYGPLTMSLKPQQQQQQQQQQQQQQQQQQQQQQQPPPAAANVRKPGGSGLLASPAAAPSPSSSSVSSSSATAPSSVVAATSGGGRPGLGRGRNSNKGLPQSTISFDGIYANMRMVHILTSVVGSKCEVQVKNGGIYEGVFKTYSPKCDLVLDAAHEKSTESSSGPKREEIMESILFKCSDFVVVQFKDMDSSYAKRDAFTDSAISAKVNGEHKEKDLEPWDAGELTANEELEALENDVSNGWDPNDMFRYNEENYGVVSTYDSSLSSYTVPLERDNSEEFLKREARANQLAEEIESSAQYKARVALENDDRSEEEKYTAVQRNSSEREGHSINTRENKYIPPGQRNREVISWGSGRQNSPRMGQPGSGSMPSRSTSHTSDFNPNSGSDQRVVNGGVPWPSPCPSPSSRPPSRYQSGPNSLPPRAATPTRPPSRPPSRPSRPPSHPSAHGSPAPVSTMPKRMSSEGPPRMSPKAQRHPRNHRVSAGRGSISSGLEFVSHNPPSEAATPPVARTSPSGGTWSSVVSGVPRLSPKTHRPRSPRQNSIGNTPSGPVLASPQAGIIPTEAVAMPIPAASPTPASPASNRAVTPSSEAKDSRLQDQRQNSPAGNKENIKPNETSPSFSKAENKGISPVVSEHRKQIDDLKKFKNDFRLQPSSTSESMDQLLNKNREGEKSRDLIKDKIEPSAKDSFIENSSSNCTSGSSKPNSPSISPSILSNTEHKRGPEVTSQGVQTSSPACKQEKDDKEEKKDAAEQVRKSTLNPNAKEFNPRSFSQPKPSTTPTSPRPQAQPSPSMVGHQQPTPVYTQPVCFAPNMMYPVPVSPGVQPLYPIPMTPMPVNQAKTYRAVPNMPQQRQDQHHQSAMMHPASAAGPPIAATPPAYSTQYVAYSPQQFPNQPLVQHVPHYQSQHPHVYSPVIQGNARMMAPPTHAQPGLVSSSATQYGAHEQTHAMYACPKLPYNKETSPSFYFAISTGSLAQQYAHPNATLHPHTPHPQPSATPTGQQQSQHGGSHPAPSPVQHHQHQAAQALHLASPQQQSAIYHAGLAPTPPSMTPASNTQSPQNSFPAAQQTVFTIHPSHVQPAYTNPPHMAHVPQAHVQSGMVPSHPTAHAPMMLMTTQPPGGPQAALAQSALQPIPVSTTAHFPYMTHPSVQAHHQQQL

| SMILES | Potency |
| --- | --- |
| Cc1ccc(CN2C(=O)C(=O)c3cc(Br)cc(C)c32)cc1 | 39.8 µM (active) |
| CN(C)c1ccc2c(O)ccnc2c1 | inactive |
| N#Cc1nccc2ccc(OCc3ccc(Br)cc3)cc12 | inactive |
| CC1CCc2c(sc3ncn(CC(=O)N4CCCCC4)c(=O)c23)C1 (stereo not given) | inactive |
| COc1cccc(CNc2nc(NCc3cccs3)nc3ccsc23)c1 | 39.8 µM (active) |
| O=C(C1CC(=O)N(c2ccc3c(c2)OCCO3)C1)N1CCN(Cc2ccccc2)CC1 (stereo not given) | inactive |
| CCCCN1C(=O)c2ccc(C(=O)NC3(C)CCS(=O)(=O)C3)cc2C1=O (stereo not given) | inactive |
| O=c1c2ccccc2nc(/C=C/c2cc(Br)ccc2O)n1CCCO | inactive |
| CN(CC(=O)Nc1ccccc1Cl)C1CCS(=O)(=O)C1 (stereo not given) | inactive |
| COc1ccc(CNc2nc3ccccc3n2C(C)C)c(O)c1 | inactive |
| COc1cc2nc(NC(=O)c3ccc(S(=O)(=O)N4CCCC4)cc3)sc2cc1OC | inactive |
| N=c1n(Cc2ccccc2)c2ccccc2n1CC(O)COc1ccc(Cl)cc1Cl (stereo not given) | 37.7 µM (active) |
| Cc1ccc(S(=O)(=O)N2CCCc3cc(NS(=O)(=O)c4ccccc4)ccc32)cc1 | 39.8 µM (active) |
| Cc1c(CN2CCC(CO)(Cc3cccc(C(F)(F)F)c3)CC2)c2ccccc2n1C | 39.8 µM (active) |
| CCc1cnc2c(c1SC(C(C)=O)C(=O)N(C)C)c(=O)n(C)c(=O)n2C (stereo not given) | 39.8 µM (active) |
| O=S(=O)(c1ccccc1)N(CC(F)(F)F)c1ccc(C(O)(C(F)(F)F)C(F)(F)F)cc1 | 22.4 µM (active) |
| O=C(COC(=O)c1c2c(nc3ccccc13)/C(=C\c1ccco1)CC2)NC1CCCC1 | inactive |
| O=C(c1cccc(Cl)c1)N1CCC(=O)N(C(COCc2cccc(Cl)c2)Cc2ccccc2)CC1 (stereo not given) | 35.5 µM (active) |
| C[C@H](O)[C@@H]1C(=O)N2CCc3c([nH]c4ccccc34)[C@@H]2C[C@@H]1N(C)C(=O)c1ccco1 | inactive |
| CCCCCn1cc[n+](-c2nc3ccccc3nc2[N-]S(=O)(=O)c2ccccc2)c1 | inactive |
| CN(C)c1ccc(C2C3CCCc4ccccc4C3=NN2C)cc1 (stereo not given) | inactive |
| CCOc1ccc(CNCc2c(C(=O)O)n(Cc3ccc(C)cc3)c3cc(C)ccc23)cc1 | 25.1 µM (active) |
| O=C1OCCN1C(=O)[C@H]1[C@H](c2ccccc2)C(c2cccc(Cl)c2)=NN1c1ccc(Br)cc1 | inactive |

| SMILES | Potency |
| --- | --- |
| CCOC(=O)Cc1csc(NC(=O)c2ccc3ncsc3c2)n1 | 35.5 µM (active) |
| O=c1cc(-c2ccccc2)c2ccc3c(c2o1)CN(Cc1cccc(Cl)c1)CO3 | inactive |
| CCCSc1ccc(-c2nn(-c3ccccc3)cc2/C=C(/C#N)C(=O)NCCCOC)cc1 | inactive |
| CC(C)c1ccc(CNc2nc(NCC3CC3)nc3ccsc23)cc1 | 28.2 µM (active) |
| COc1ccc(-c2onc3ccc(C(C)=O)cc23)cc1 | inactive |
| O=C(C1CCCO1)N1CCN(C(=O)C23CC4CC(CC(C4)C2)C3)CC1 (stereo not given) | inactive |
| O=S(=O)(/C=C/c1ccccc1)NCc1ccccc1Cl | inactive |
| CCOCCCn1/c(=N/C(=O)c2cccs2)c(C#N)cc2c(=O)n3ccccc3nc21 | inactive |
| COc1ccccc1CCn1c(N)c(C#N)c2nc3ccccc3nc21 | inactive |
| COc1cc(/C=C(/C#N)c2nc3ccccc3[nH]2)ccc1OCC(=O)Nc1ccccc1C(C)C | inactive |
| Cc1ccsc1/C=C1\Oc2cc(O)ccc2C1=O | inactive |
| COc1ccc2nc(N3CCCCC3)c(C#N)cc2c1 | inactive |
| O=C(NCc1nnc2c3ccccc3c(-c3ccccc3)nn12)c1ccc(Cl)cc1 | inactive |
| CC1(C)CC(=O)C=C(Nc2cccc(C(F)(F)F)c2)C1 | inactive |
| Cc1ccc(Sc2c([N+](=O)[O-])c(=O)n(C)c3ccccc23)cc1 | 28.2 µM (active) |
| COCCCn1c(=N)c(C(=O)NC2CCCC2)cc2c(=O)n3ccccc3nc21 | inactive |
| COc1ccc(C(=O)Nc2cccc(/C=C/c3nc(O)c4ccccc4n3)c2)cc1 | 25.1 µM (active) |
| COCCN1C=C(C(=O)OC)C(c2ccccc2Cl)C(C(=O)OC)=C1 | inactive |
| CC1(C)CC(=O)C2=C(C1)N1C(=C(C#N)C2c2ccc(Cl)cc2)N=C(N)c2ccccc21 (stereo not given) | 22.4 µM (active) |
| O=C(NCCCn1ccnc1)C(=O)NCC1OCCN1S(=O)(=O)c1ccc(F)cc1 (stereo not given) | inactive |
| CCCCc1c(-c2ccc(OC)cc2)ncn1CCc1ccccc1OC | 39.8 µM (active) |
| COc1ccc(N(Cc2cc(O)nc3ccccc23)C(=O)CCl)cc1 | 39.8 µM (active) |
| CC1CCN(c2ccc3c(c2)S(=O)(=O)c2cc(C(=O)O)ccc2C3=O)CC1 | inactive |

| SMILES | Potency |
| --- | --- |
| N=C(NOC(=O)c1ccc2ccccc2c1)c1ccccc1Cl | 39.8 µM (active) |
| COc1cc(/C=C(\C#N)C(=O)Nc2cc(C(F)(F)F)ccc2Cl)ccc1OCC(=O)Nc1cccc(C(F)(F)F)c1 | inactive |
| CSc1ccccc1NC(=O)c1cc(-c2cccnc2)nc2ccc(Br)cc12 | 42.3 µM (active) |
| CC(Oc1ccccc1F)c1nnc(SCC(=O)N(c2ccccc2)C2CCS(=O)(=O)C2)o1 (stereo not given) | inactive |
| Cn1c2nc(=O)n(-c3ccccc3)c(=O)c-2nc2c1CCCC2 | inactive |
| O=C(CSc1ncccn1)N1CCc2ccccc2C1 | inactive |
| Cc1c(C)c2cc(Cl)c(O)c(CN3CCCC(C)C3)c2oc1=O (stereo not given) | inactive |
| O=[N+]([O-])c1ccc(Sc2cccc[n+]2[O-])c2nonc12 | 6.7 µM (active) |
| Cc1ccc2nc(-c3ccc(NC(=O)c4cccnc4)cc3)oc2c1 | 25.1 µM (active) |
| CCOC(=O)c1c(NC(=O)C2=C(C)N=C(S)NC2c2ccc(C)cc2)sc(C)c1C (stereo not given) | inactive |
| COc1ccc(/C=C(\C)C(=O)c2c(C)cc(C)nc2O)cc1 | inactive |
| COc1cc(/C=N/Nc2nc(-c3ccc(S(=O)(=O)N(C)C)cc3)cs2)ccc1O | 35.5 µM (active) |
| COc1ccc(C(=O)/C=C/c2cn(CC(O)CN3CCc4ccccc43)c3ccccc23)cc1 (stereo not given) | inactive |
| CS(=O)(=O)c1nc(-c2ccccc2)cc(-c2ccccc2)c1C#N | 31.6 µM (active) |
| CCCc1ccc(C(=O)NNc2cc(Cl)ccc2Cl)cc1 | inactive |
| COC(=O)c1ccsc1NC(=O)c1cccc(OC)c1 | inactive |
| O=C(NCCO)c1ccc2nc(Cc3cccc(Cl)c3)oc2c1 | inactive |
| CCc1cc2ccc(OC)cc2nc1SCC(=O)N1CCN(C(=O)c2ccco2)CC1 | 25.1 µM (active) |
| COc1ccc(C2C(C(=O)c3ccco3)=C(O)C(=O)N2c2nnc(C)s2)cc1 (stereo not given) | inactive |
| O=C(NC1=NCCS1)c1ccc(Cl)c(S(=O)(=O)N2CCOCC2)c1 | inactive |
| O=C(c1ccc(S(=O)(=O)N2CCCCC2)cc1)N1CCc2ccccc2C1 | inactive |
| O=C(c1ccccc1NS(=O)(=O)c1ccc([N+](=O)[O-])cc1[N+](=O)[O-])N1O[C@@H]2C=C[C@H]1C2 | 22.4 µM (active) |
| CC[C@@H](C)[C@H](NC(=O)OC(C)(C)C)c1nnc(S(=O)(=O)Cc2cc(C)ccc2C)o1 | 39.8 µM (active) |

| SMILES | Potency |
| --- | --- |
| CCOC(=O)c1sc(-c2ccc(Cl)cc2)nc1O | inactive |
| Cc1ccc(S(=O)(=O)N(C)CC(=O)NCC(c2ccc(F)cc2)N2CCOCC2)cc1 (stereo not given) | inactive |
| Cn1c(=O)n(Cc2ccc(Br)cc2)c2ccccc21 | inactive |
| NC(=O)c1nsc(C(=O)N(c2ccccc2)C(C(=O)NCC2CCCO2)c2ccc3ncccc3c2)c1N (stereo not given) | inactive |
| Cc1ccc(NC(=O)CN(C)C(=O)Cn2ncc(Cl)c(Cl)c2=O)cc1 | 28.2 µM (active) |
| O=C/C(=C\Nc1ccc(S(=O)(=O)CCO)cc1)c1nc2cc(Cl)ccc2o1 | inactive |
| Cc1c(C)c2cc(Cl)c(O)c(CN3CCN(C)CC3)c2oc1=O | inactive |
| Cc1cc(C)cc(-n2c(SCC(N)=O)nc3c(oc4ccccc43)c2=O)c1 | 22.4 µM (active) |
| Cc1ccc(C(=O)N/C(=C\c2ccc(Br)cc2)c2n[nH]c(S)n2)cc1 | 25.1 µM (active) |
| O=C(c1ccc2nc(-c3ccccc3)c(-c3ccccc3)nc2c1)N1CCCCC1 | inactive |
| CC1CCCCC12NC(=O)N(CC(=O)N(C)Cc1nc(O)c3ccccc3n1)C2=O (stereo not given) | inactive |
| O=C(COc1ccc(S(=O)(=O)N2CCOCC2)cc1Cl)NCc1ccc2c(c1)OCO2 | inactive |
| COc1ccc(CCNC(=O)COc2ccc(S(=O)(=O)NC3CCCCC3)cc2Cl)cc1 | 35.5 µM (active) |
| CCOC(=O)N1CCN(C(=O)c2cc3cc(C)ccc3[nH]2)CC1 | inactive |
| Clc1ccc2c(SCC3CO3)c3ccccc3nc2c1 (stereo not given) | 23.8 µM (active) |
| CCOC(=O)c1ccc(Nc2cnc3ccccc3n2)cc1 | inactive |
| Cn1c(Cl)c(/C=N/OC(=O)C2CC2)c2ccccc21 | inactive |
| CCCCc1c(-c2ccccc2OC)ncn1Cc1ccc(-c2ccccc2)cc1 | 22.4 µM (active) |
| COc1cccc2cc(C(=O)C3=C(O)C(=O)N(CCN(C)C)C3c3ccc(Cl)cc3)oc12 (stereo not given) | inactive |
| CCOC(=O)c1ccc(N2C(=O)C=CC2=O)cc1 | 39.8 µM (active) |
| Cc1c(C(=O)NCc2ccc3c(c2)cc(C)n3C)cccc1[N+](=O)[O-] | inactive |
